From paper PMC4336329 (PLoS ONE, 2015)
Out of some 310,000 compounds screened, about 2,200 (0.71%) showed an effect of 50% or more. Effects have a minus sign here. The list comes from a sample in which strong results are over-represented; it also holds similar structures and randomly drawn compounds.

What follows are compounds tested against human ether-à-go-go-related gene (hERG) potassium channel (human, UniProt Q12809) (assay: primary screen, population patch clamp on CHO cells stably expressing hERG; higher = less effect of the substance).
Sequence of human ether-à-go-go-related gene (hERG) potassium channel (Q12809 whole entry, looked up): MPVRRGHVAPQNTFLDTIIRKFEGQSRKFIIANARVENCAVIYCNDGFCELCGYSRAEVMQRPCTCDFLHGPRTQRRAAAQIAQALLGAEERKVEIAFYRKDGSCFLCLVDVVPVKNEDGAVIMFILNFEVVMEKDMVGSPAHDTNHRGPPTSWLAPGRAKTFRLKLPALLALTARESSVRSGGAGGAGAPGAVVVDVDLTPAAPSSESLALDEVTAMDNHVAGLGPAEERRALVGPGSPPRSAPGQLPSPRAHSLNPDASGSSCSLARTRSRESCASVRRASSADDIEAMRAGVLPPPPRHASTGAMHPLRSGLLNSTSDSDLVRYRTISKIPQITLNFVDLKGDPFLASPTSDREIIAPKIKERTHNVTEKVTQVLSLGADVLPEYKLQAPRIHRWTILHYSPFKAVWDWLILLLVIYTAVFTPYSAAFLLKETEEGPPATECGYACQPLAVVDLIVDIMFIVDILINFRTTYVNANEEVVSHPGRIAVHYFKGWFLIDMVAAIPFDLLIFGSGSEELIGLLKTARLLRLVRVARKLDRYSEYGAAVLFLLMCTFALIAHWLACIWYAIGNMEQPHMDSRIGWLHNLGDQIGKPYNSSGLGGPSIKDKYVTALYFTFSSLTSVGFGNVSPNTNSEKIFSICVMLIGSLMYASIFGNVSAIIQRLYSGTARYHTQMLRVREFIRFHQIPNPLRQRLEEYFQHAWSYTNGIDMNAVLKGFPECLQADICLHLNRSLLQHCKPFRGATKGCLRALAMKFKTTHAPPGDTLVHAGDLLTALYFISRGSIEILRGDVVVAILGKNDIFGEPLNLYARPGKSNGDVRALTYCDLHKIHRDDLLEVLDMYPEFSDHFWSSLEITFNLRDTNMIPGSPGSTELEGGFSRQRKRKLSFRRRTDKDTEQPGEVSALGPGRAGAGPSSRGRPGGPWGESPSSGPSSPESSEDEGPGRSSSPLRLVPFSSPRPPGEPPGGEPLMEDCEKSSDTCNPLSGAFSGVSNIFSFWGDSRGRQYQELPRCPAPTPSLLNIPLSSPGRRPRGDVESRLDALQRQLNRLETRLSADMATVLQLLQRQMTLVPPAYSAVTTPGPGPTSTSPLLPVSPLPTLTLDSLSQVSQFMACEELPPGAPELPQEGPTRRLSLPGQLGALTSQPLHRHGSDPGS

Row | SMILES | hERG current change (%, negative = inhibition) at 1uM
1 | O=C(c1noc2c1CCCC2)N1CCN(c2ccc(F)cc2)CC1 | 20%
2 | CCCN1CCN(C(=O)c2oc3c(Cl)cccc3c2C)CC1 | -0.0965%
3 | COc1cccc(CN2CCNC(=O)C2CC(=O)N2CCCCO2)c1OC (stereo not drawn) | 7.47%
4 | CN1CCC(=NOc2ccc([N+](=O)[O-])cc2)CC1 | -56%
5 | CCCn1c(N2CCN(Cc3ccc(Cl)cc3)CC2)nc2ccccc21.Cl | -4.77%
6 | COc1ccc(NC(=O)CN2CCN(S(=O)(=O)c3ccc(F)cc3)CC2)cc1Cl | 7.03%
7 | Cc1oc(-c2ccccc2Cl)nc1CN1CCCN(C(=O)c2ccco2)CC1 | -21.4%
8 | COC(=O)c1ccc(OCC(O)CN(CC(C)C)CC(C)C)cc1 (stereo not drawn) | 6.51%
9 | CN1C2CCC1CC(NC(=O)c1ccc([N+](=O)[O-])cc1)C2 (stereo not drawn) | 12.1%
10 | CCOc1ccc(S(=O)(=O)Nc2cccc(OC)c2)cc1 | -5.91%
11 | COc1ccc(-[n+]2c(-c3ccccc3)cc(-c3ccccc3)cc2-c2ccccc2)cc1.[O-][Cl+3]([O-])([O-])[O-] | -29.2%
12 | CC(Sc1nnc(Nc2ccccc2F)s1)C(=O)NC1CC1 (stereo not drawn) | 3%
13 | FC(F)(F)c1ccccc1NC(=S)N1CCN(c2ncccn2)CC1 | 11.5%
14 | COc1ccc(C(CNC(=O)c2ccc(C)o2)N2CCOCC2)cc1 (stereo not drawn) | -1.5%
15 | COc1cccc(-c2nc(CS(=O)(=O)CC(=O)NCCCN3CC(C)CC(C)C3)c(C)o2)c1 (stereo not drawn) | -5.41%
16 | Cc1nc2scc(-c3ccco3)c2c(=O)n1/N=C/N(C)C | 5.8%
17 | Cl.O=C(NC(=S)NC1CCN(Cc2ccccc2)CC1)c1ccc(F)cc1 | -57.5%
18 | O=C(COc1ccc(Cl)cc1)N1CCN(Cc2ccc([N+](=O)[O-])cc2)CC1.O=C(O)C(=O)O | -76.4%
19 | COc1ccc(/C=N/N=C(/N)N[N+](=O)[O-])c(OC)c1 | 7.59%
20 | COc1cc2cc(C(c3nnnn3C(C)(C)C)N3CCc4ccccc4C3)c(=O)[nH]c2cc1OC (stereo not drawn) | -3.88%
21 | COc1ccc(C(=O)N/N=C/c2ccc(OC)c(CN3CCCc4ccccc43)c2)cc1 | -6.65%

Row | SMILES | hERG current change (%, negative = inhibition) at 1uM
22 | COc1ccc(CNC(=O)CCCn2nc(C)c3c(C)n(-c4ccc(C)cc4)nc3c2=O)cc1 | 6.87%
23 | C[C@@H](C(=O)Nc1ccc2ccccc2c1)[C@H]1C[C@]1(C)[C@H](NS(=O)(=O)c1ccc(-c2ccccc2)cc1)c1ccccc1 | -8.41%
24 | OC[C@H]1O[C@@H](Oc2ccc3cc(Br)ccc3c2)[C@H](O)[C@@H](O)[C@H]1O | 4.75%
25 | CCCCC(=O)Nc1cc(N(C)C)nc2ccccc12 | -30.7%
26 | Cc1nc2ncnn2c(C)c1CCC(=O)N1CCc2ccccc21 | -66.3%
27 | CCn1ncc(CN2CCCC(CNC(=O)c3ccc(F)cc3)C2)c1C (stereo not drawn) | 1.73%
28 | N=c1c2c(ncn1Cc1ccco1)Oc1cc(O)ccc1C2c1ccccc1 (stereo not drawn) | -69.5%
29 | OC(COc1ccc(OCC(O)CN2CCCCC2)cc1)CN1CCCCC1 (stereo not drawn) | 18.1%
30 | C=C(C)c1cccc(C(C)(C)NC(=O)NC2CC(C)(C)NC(C)(C)C2)c1 | 7.67%
31 | Nc1c([N+](=O)[O-])c(=O)sc2ccccc12 | 2.09%
32 | COCCCn1c(=O)/c(=C\c2ccccc2OC(F)F)s/c1=C(/C#N)C(=O)N1CCOCC1 | 9.19%
33 | O=C(COC(=O)c1ccc[nH]c1=O)Nc1ccc2c(c1)OC(F)(F)O2 | 9.4%
34 | COc1ccc(OCC(O)CN(C2CCCCC2)C2CCCCC2)cc1.Cl (stereo not drawn) | -37.9%
35 | CC1(C)CC(NC(=O)COc2ccc3ccc(=O)oc3c2)CC(C)(C)N1 | 13.6%
36 | CCCN=Cc1c(CCC)[nH]n(-c2nc3ccccc3s2)c1=O | -4.61%
37 | COc1ccc(N(C(=O)Cc2cccs2)C(C(=O)NC2CCCCC2)c2cccn2C)cc1 (stereo not drawn) | 9.18%
38 | O=C(CSc1nc2c(sc3ccccc32)c(=O)n1Cc1ccco1)NCC1CCCO1 (stereo not drawn) | -0.521%
39 | c1ccc2c(c1)OCCOCCOCCOCCOCCOc1ccccc1OCCOCCOCCO2 | -8.98%
40 | O=C(NC1CCCN(c2ccc(C(F)(F)F)cn2)C1)c1ccncc1 (stereo not drawn) | -51.8%
41 | CN(C(=O)c1ccc(Cl)cc1)C1=CCCCC1CCC#N (stereo not drawn) | 0.644%
42 | CCOCCCn1c(=NC(C)=O)c(C#N)cc2c(=O)n3ccccc3nc21 | 11.7%
